Bioassay records (PubChem BioAssay)
In the library only some 3% were active in any assay of this set; here they are far more common.
Rv3671c protease = inhibitors of M. tuberculosis serine protease Rv3671c | P9WHR9 | inhibition, % at 5.96 µM | actives 0.048% (n = 320,000) | AID 2606; in the data active = inhibition above about 38%;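 note: extracellular domain of Rv3671c used as enzyme; 0% = enzyme with DMSO and 100% = no enzyme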
BioA inh = blocks M. tuberculosis BioA enzyme activity; inhibition, % at 9.99 µM; purified M. tuberculosis BioA enzyme, plate reader; AID 602481; actives 0.096% (n = 360,000); in the data active = inhibition above about 40%
GDH-TPI counter = counter-screen for M. tuberculosis FBA inhibitors: GDH-TPI coupled enzymes; actives 1.2% (n = 360,000); inhibition, % at 4.8 µM; GDH-TPI coupled enzyme counterscreen, NADH absorbance; AID 588335; in the data active = inhibition above about 30%;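 note: 0% = DMSO wells and 100% = wells lacking the enzyme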
FBA Mtb inh = inhibits M. tuberculosis FBA enzyme; purified M. tuberculosis FBA, fluorescence read-out; actives 2.3% (n = 360,000); AID 588726; inhibition, % at 1 µM; P9WQA3; in the data active = inhibition above about 27%;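 note: 0% = vehicle and 100% = reference inhibitor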
Target sequence (P9WQA3 whole entry, looked up): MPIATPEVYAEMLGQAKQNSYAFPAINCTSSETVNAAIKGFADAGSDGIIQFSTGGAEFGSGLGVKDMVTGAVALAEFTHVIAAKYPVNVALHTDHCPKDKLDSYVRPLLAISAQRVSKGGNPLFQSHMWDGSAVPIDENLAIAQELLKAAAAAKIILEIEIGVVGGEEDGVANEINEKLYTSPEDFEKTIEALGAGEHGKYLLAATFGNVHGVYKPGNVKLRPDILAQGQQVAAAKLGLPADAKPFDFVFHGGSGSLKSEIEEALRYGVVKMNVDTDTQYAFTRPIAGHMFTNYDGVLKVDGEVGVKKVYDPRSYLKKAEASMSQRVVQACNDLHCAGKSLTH
FadD28 binding = inhibitors of Mycobacterium tuberculosis FadD28 bisubstrate binding. FadD28 bisubstrate probe binding, fluorescence polarization. inhibition, % at 12.5 µM. actives 0.22% (n = 360,000). AID 588549; in the data active = inhibition above about 8.5%, passing the limit was not always enough
* = called active by the depositor; · = not tested or not shown; + = active, no number.

SMILES	Rv3671c protease	BioA inh	GDH-TPI counter	FBA Mtb inh	FadD28 binding
Cc1noc(NS(=O)(=O)c2ccc(N/C=C/C(=O)c3cccnc3)cc2)c1C	3.5	22.9	33.9*	-0.2	-1.6
CCc1c(C)c2cc(Cl)c(O)c(CN3CCCC3)c2oc1=O	·	0.2	7.8	+	0.1
N#CC(C(=O)Nc1cccc(Cl)c1)=C1Nc2ccccc2N1	5.2	-2.9	30.4	0.3	-0.5
CC(C)CC(=O)OC(C)(C)[C@@H]1Cc2c(ccc3ccc(=O)oc23)O1	3.3	4.8	6.5	181.6*	-4.7
COc1ccc(OC)c(-c2nnc3n2N=C(c2ccc(OC)c(OC)c2)CS3)c1	12.5	7.3	34.5*	2.4	-1.7
COc1ccc(C2C(C(C)=O)=C(O)C(=O)N2CCc2ccccc2)c(OC)c1 (stereo unspecified)	-11.1	0.4	37.3*	-3.3	-3.1
CC1(C)Cc2c(sc(/N=C/N3CCOCC3)c2C#N)C(C)(C)N1	0.0	0.9	25.4	1.1	-0.2
CC(=O)NCCn1c(SCC(=O)c2ccccc2)nc2ccccc2c1=O	-0.2	-4.2	32.7*	-0.2	1.5
COc1nccnc1NS(=O)(=O)c1ccc(N=Cc2c(C)[nH]n(-c3ccc(C)c(C)c3)c2=O)cc1	-5.9	·	32.5*	-0.8	-1.9
COc1ccc(/C=N/N=C2/NC(=O)C(CC(=O)O)S2)cc1OCc1ccc(Cl)cc1 (stereo unspecified)	2.6	-0.7	56.8*	-4.2	-2.3
CCN(CC)c1ccc(C2C(C(=O)OCCOC(C)C)=C(C)NC3=C2C(=O)CCC3)cc1 (stereo unspecified)	-5.3	1.5	11.2	0.9	-1.5
COc1ccccc1NC(=O)c1cc2ccc(O)cc2o/c1=N\O	-8.2	-0.8	12.6	6.7	18.4*
C[C@@H]1CN([C@H](C)CO)C(=O)c2cc(NC(=O)Nc3ccccc3)ccc2O[C@@H](C)CCCCO[C@H]1CN(C)C(=O)c1ccccc1	·	0.7	·	·	·
Cc1noc(NS(=O)(=O)c2ccc(NC(=O)c3nn(-c4ccc(F)cc4)ccc3=O)cc2)c1C	-3.1	7.9	32.3*	-1.1	-0.7
Cc1ccc(NC(=O)C2CCCN(S(=O)(=O)c3c(C)noc3/C=C/N(C)C)C2)c(C)c1 (stereo unspecified)	-11.8	-0.3	35.9*	-1.7	-0.6
CCN(CC)c1ccc2c(O)cc(=O)oc2c1	13.4	·	23.4	22.0	-3.8
CCN(CC)c1ccc2cc(-c3nc(-c4ccc(OC)cc4)cs3)c(=O)oc2c1	-6.7	·	·	·	·
Cc1c(OCC(=O)NCCCN2CCCC2=O)ccc2c3c(c(=O)oc12)CCC3	-0.7	13.9	7.4	18.8	-3.5
C[C@H]1CN([C@@H](C)CO)C(=O)c2cccc(NC(=O)Nc3ccc4c(c3)OCO4)c2O[C@H]1CN(C)Cc1ccc(Oc2ccccc2)cc1	·	-0.3	·	·	·
Cc1ccc(-c2cn3cccnc3n2)cc1NC(=O)c1cccs1	5.5	·	17.7	+	-2.8
Cc1ccc(C(=O)Nc2nc3ccc(S(C)(=O)=O)cc3s2)o1	-6.2	0.1	52.3*	3.3	-1.8
COC(=O)COc1ccc(/C=C2/SC(=O)N(CC(=O)N3CCCC3)C2=O)cc1Br	-4.0	·	36.1*	-3.1	-4.5
CCCCNC(=O)c1cc2c(=O)n3cccc(C)c3nc2n(Cc2ccccc2)c1=N	-4.1	4.9	1.4	149.9*	-3.1
COCCn1c(-c2ccccc2)nc(=S)c2c1CC(C)(C)OC2	-6.1	-0.1	36.9*	-3.1	-4.0
C[C@@H]1CN([C@H](C)CO)C(=O)c2cc(NC(=O)Nc3ccccc3)ccc2O[C@@H](C)CCCCO[C@@H]1CN(C)C(=O)NC1CCCCC1	·	-2.3	·	·	·
SMILES	Rv3671c protease	BioA inh	GDH-TPI counter	FBA Mtb inh	FadD28 binding
COc1ccc(-c2cc(C(=O)Oc3ccc([N+](=O)[O-])cc3)c3ccccc3n2)cc1	4.6	0.2	22.8	+	-2.0
CC(=O)Nc1ccc(S(=O)(=O)N2C(C)CCCC2C)cc1 (stereo unspecified)	2.9	-0.1	11.3	-1.6	0.9
N#C/C(=N\Nc1ccc(F)cc1)C(=N)N1CCCCCC1	7.0	-3.0	6.6	-3.9	-0.7
COc1cccc2sc(Nc3nc4ccc(NC(C)=O)cc4s3)nc12	-4.6	·	25.1	88.5*	-2.0
Cc1noc(C)c1NC(=O)N(C)C[C@H]1Oc2c(NC(=O)c3cnccn3)cccc2C(=O)N([C@H](C)CO)C[C@@H]1C	·	-3.0	·	·	·
COC(=O)COc1ccc(Cl)cc1C1Nc2ccccc2C(=O)N1c1ccc(OC)cc1 (stereo unspecified)	-3.4	1.7	20.0	21.8	23.4*
COc1ccc(S(=O)(=O)Nc2ccc3c(c2)C(=O)N([C@H](C)CO)C[C@@H](C)[C@@H](CN(C)S(C)(=O)=O)OCCCC[C@H](C)O3)cc1	·	-1.1	·	·	·
C[C@@H]1CCCCO[C@@H](CN(C)C(=O)Nc2ccc(F)cc2)[C@H](C)CN([C@H](C)CO)C(=O)c2cc(NC(=O)Cc3ccccc3)ccc2O1	·	-3.7	·	·	·
COC(=O)C1=CN(CC2CCCO2)C=C(C(=O)OC)C1c1cccc(O)c1 (stereo unspecified)	0.2	·	3.1	195.5*	-1.9
N=c1n(Cc2ccccc2)c2ccccc2n1CC(O)c1ccco1 (stereo unspecified)	-5.4	-11.1	-0.5	14.2	13.5*
CO[C@H]1CN(C)C(=O)c2cc(NC(=O)Nc3cccc(F)c3)ccc2OC[C@@H](C)NC[C@@H]1C	·	5.5	·	·	·
COc1ccc(C2CC(c3ccc(C(F)(F)F)cc3)=NN2c2ccc(S(N)(=O)=O)cc2)cc1 (stereo unspecified)	·	-1.0	10.4	155.1*	-2.5
O=C(C[C@@H]1C[C@@H]2c3cc(NC(=O)Nc4ccccc4F)ccc3O[C@@H]2[C@@H](CO)O1)NCC1CC1	·	1.4	·	·	·
O=C(NC1CCC1)[C@H]1[C@H](CO)[C@H]2Cn3c(ccc(-c4ccccc4)c3=O)[C@@H]1N2CC1CC1	·	-2.4	·	·	·
O=C(NCCc1ccccc1)C1CCC(=O)N(CCCN2CCCC2=O)C1 (stereo unspecified)	1.8	-0.1	-0.8	-0.9	0.4
Cc1c(C)c2c(OCC(=O)Nc3ccc(CCO)cc3)cc3c(c2oc1=O)CCC(C)(C)O3	-55.5	-0.6	23.5	+	-9.8
CC1(C)CC(=O)C2=C(C1)Nc1ccccc1NC2c1ccc2c(c1)OCO2 (stereo unspecified)	0.5	·	41.0*	-0.1	0.5
Cc1[nH]c2ccccc2c1/C=N/NC(=O)CNC(=O)c1ccc2c(c1)OCCO2	0.0	·	31.7*	3.6	1.8
Cc1noc(C)c1NC(=O)Nc1cccc2c1O[C@@H](CN(C)S(=O)(=O)c1cccs1)[C@H](C)CN([C@H](C)CO)C2=O	·	4.5	·	·	·
CC1(CC(=O)N/N=C/c2ccc(-c3ccc(C(=O)O)cc3)o2)OCCO1	7.0	0.8	59.6*	15.9	-3.5
CC(=O)NC1=C(N2CC2C)C(=O)C(NC(C)=O)=C(N2CC2C)C1=O (stereo unspecified)	·	-0.7	32.3*	-3.5	-3.4
CSc1nsc2nc(=O)c(/C=C3\C=Nc4ccccc43)c(N)n12	-18.5	-1.0	16.1	-3.6	14.3*
c1ccc2c(-c3nc4ncccc4o3)cccc2c1	-11.1	4.2	-1.6	+	-5.3
O=C(C[C@H]1CC[C@@H](NS(=O)(=O)c2cccc(F)c2)[C@H](CO)O1)NCc1ccc2c(c1)OCO2	·	-2.6	·	·	·
COc1ccc(Oc2coc3cc(O)ccc3c2=O)cc1	·	-1.3	44.8*	17.5	-2.3
Oc1ccc(/C=N/Nc2ncnc3c2ncn3Cc2ccccc2)cc1O	2.4	·	22.3	-3.1	4.1
CCN1CCN(C(=O)c2cc3c(s2)-c2ccccc2S(=O)(=O)C3)CC1	-4.1	14.3	12.0	-1.2	-0.9
O=C(Nc1ccc([N+](=O)[O-])cc1)N1CCCCC1	-0.7	·	45.2*	1.8	2.0
C[C@H]1CN([C@@H](C)CO)C(=O)c2cc(NC(=O)C3CC3)ccc2O[C@@H]1CN(C)Cc1ccc(-c2ccccc2)cc1	·	-3.5	·	·	·
CC(C)CCNc1nc(N)c([N+](=O)[O-])c(NCCO)n1	-0.8	-0.5	49.7*	3.2	-1.2
